According to PubChem BioAssay (Tox21):
Records with an inconclusive call do not appear. Active and inactive are the calls of the source. Unless noted, the call rests on the fitted dose curve; in most records, active means well fitted curve in the direction sought with a large enough effect in the repeat runs; inconclusive means weak or mixed curves; inactive means no such curve, though single readings can be large; an effect the other way counts as inactive or inconclusive.

Legend:
[1] = qHTS assay to identify aromatase inhibitors - cell viability counter screen (AID 743084);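 further: cells stimulated with testosterone during compound exposure; nearly all actives have a fitted effect of over 55% in size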
[2] = biological target: Aryl hydrocarbon receptor (Homo sapiens) (UniProt P35869); assay: qHTS assay to identify small molecule that activate the aryl hydrocarbon receptor (AhR) signaling pathway (AID 743085);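 further: HG2L7.5c1 human HepG2 liver cells with stably integrated DRE-driven firefly reporter; series mostly up to about 70 µM; nearly all actives have a fitted effect of over 15% in size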
How it was run: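 Measured in HG2L7.5c1 cells: CellTiter-Fluor signal (30 min incubation, 37C) for viability, then luciferase luminescence (30 min, room temperature). Compound contact time was 24 h at 37C, following a 5 h pre-incubation.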

[3] = qHTS assay to identify small molecule that activate the aryl hydrocarbon receptor (AhR) signaling pathway - cell viability counter screen (AID 743086);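 further: HepG2 liver cells carrying the AhR DRE luciferase reporter; series mostly up to about 70 µM; nearly all actives have a fitted effect of over 45% in size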
How it was run: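 HepG2-AhR-luc (HG2L7.5c1) cells, 4000/well, were preincubated 5 h at 37C, exposed to compound in qHTS format for 24 hr at 37C, then given CellTiter-Fluor for 30 min; viability was read as fluorescence in the reporter wells.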

[4] = biological target: Peroxisome proliferator-activated receptor gamma (Homo sapiens) (UniProt P37231); assay: qHTS assay to identify small molecule agonists of the peroxisome proliferator-activated receptor gamma (PPARg) signaling pathway (AID 743094; active means well fitted activation curve with a large enough effect in the signal ratio in the repeat runs, not every such curve was filed as active; the % refers to the signal ratio)
How it was run: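 Compounds dissolved in DMSO were added to PPARg UAS-bla HEK293H cells for 17 h at 37C, and reporter expression was quantified by fluorescence intensity after 1 h with LiveBLAzer B/G FRET substrate.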

Measured: Potency

Peroxisome proliferator-activated receptor gamma (Homo sapiens), sequence (P37231 whole entry, looked up): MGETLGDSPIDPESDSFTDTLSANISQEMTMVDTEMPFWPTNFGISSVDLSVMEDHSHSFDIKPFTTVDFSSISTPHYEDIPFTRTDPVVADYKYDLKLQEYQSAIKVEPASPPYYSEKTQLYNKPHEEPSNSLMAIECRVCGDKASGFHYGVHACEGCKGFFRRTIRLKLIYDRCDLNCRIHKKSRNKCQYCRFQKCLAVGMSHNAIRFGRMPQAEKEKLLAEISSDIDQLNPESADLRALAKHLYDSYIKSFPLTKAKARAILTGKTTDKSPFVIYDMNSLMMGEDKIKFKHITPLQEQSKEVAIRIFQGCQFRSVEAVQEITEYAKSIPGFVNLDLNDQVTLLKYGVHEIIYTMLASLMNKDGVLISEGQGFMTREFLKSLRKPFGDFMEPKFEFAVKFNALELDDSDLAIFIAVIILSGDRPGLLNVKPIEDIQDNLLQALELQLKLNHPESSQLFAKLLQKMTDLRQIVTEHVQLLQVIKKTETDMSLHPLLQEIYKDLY
Aryl hydrocarbon receptor (Homo sapiens), sequence (P35869 whole entry, looked up): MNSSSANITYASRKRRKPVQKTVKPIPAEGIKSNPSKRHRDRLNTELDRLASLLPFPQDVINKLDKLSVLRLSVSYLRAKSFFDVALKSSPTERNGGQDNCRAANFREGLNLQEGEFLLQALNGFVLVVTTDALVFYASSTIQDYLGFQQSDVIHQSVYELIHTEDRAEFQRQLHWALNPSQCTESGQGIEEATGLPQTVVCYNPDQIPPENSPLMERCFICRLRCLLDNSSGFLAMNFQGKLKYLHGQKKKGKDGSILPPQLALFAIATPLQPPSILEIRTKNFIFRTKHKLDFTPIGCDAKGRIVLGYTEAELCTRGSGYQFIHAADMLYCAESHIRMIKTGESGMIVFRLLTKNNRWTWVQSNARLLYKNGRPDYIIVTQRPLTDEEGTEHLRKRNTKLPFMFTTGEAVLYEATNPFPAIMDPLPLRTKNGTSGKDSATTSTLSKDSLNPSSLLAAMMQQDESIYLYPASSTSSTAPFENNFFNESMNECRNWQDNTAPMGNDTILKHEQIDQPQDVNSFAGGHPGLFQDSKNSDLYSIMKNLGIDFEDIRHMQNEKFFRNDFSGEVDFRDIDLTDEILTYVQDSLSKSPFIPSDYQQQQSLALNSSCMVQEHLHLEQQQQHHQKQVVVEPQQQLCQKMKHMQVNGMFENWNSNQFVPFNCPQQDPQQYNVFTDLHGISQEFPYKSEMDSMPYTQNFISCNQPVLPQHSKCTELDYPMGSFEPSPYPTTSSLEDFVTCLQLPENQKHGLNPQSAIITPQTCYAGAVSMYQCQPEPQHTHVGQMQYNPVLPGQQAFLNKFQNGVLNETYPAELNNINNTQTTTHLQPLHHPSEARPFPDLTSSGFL

N[C@H](CO)C(=O)O
inactive: [1] | [2] | [3] | [4]

C=CC[N+]1([C@H]2C[C@H]3[C@@H]4CC[C@H]5C[C@H](O)[C@@H](N6CCOCC6)C[C@]5(C)[C@H]4CC[C@]3(C)[C@H]2OC(C)=O)CCCC1
inactive: [1] | [2] | [3] | [4]

NCC1CCC(C(=O)O)CC1 (centres undefined)
inactive: [1] | [2] | [3] | [4]

CCC(=O)OC(OP(=O)(CCCCc1ccccc1)CC(=O)N1C[C@H](C2CCCCC2)C[C@H]1C(=O)O)C(C)C (some centres undefined)
inactive: [1] | [2] | [3] | [4]

CN(C)CCc1c[nH]c2ccc(Cn3cncn3)cc12
inactive: [1] | [2] | [3] | [4]

CNCC(=O)N[C@@H](CCCN=C(N)N)C(=O)N[C@H](C(=O)N[C@@H](Cc1ccc(O)cc1)C(=O)N[C@H](C(=O)N[C@@H](Cc1cnc[nH]1)C(=O)N1CCC[C@H]1C(=O)N[C@@H](C)C(=O)O)C(C)C)C(C)C
inactive: [1] | [2] | [3] | [4]

Cc1ncc(C[n+]2csc(CCOP(=O)(O)O)c2C)c(N)n1
inactive: [1] | [2] | [3] | [4]

CCOc1ccc(NC(=S)Nc2ccc(OCC)cc2)cc1
inactive: [1] | [2] | [3] | [4]

CC[C@@H](C)[C@H](N)C(=O)O
inactive: [1] | [2] | [3] | [4]

FC(F)(F)COCC(F)(F)F
inactive: [1] | [2] | [3] | [4]

CS(=O)(=O)c1ccc([C@@H](O)[C@@H](COC(=O)CN)NC(=O)C(Cl)Cl)cc1
inactive: [1] | [2] | [3] | [4]
